Measured values reported in PMC7826789 (International Journal of Molecular Sciences, 2021).

Test system: FLT3(ITD,F691L)
Conditions: Compound Concentration (nM):1000
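Also: KINOMEscan scanMAX binding as percent activity remaining versus control; lower means stronger binding.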

Row | SMILES | Percent Control
1 | CN(C)CCNC(=O)Nc1ccc(N(C)c2ccnc(Nc3ccc(CS(C)(=O)=O)cc3)n2)cc1.Cl [GW830900A] | 19%
2 | C/C(Nc1ccc(S(N)(=O)=O)cc1)=C1/C(=O)Nc2ccccc21 [GW335962X] | 3%
3 | Cc1cc(O)cc(C)c1/C=C/c1cncc(C(N)=O)c1 [GW435821X] | 100%
4 | COc1cc(C)c(N(C)C(=O)CN(C)C)cc1Nc1nc(Nc2cccc(F)c2C(N)=O)c2cc[nH]c2n1 [GSK2219385] | 100%
5 | COC(=O)Nc1nc2ccc(Oc3ccc(NC(=O)Nc4cc(C(F)(F)F)ccc4F)cc3)cc2s1.Cl [GW693917A] | 44%
6 | NS(=O)(=O)c1ccc(Nc2ncc(-c3ccccc3)o2)cc1 [GW572399X] | 42%
7 | CN(C)c1cc2c(Nc3ccc4c(cnn4Cc4ccccc4)c3)ncnc2cn1 [GW282974X] | 100%
8 | CCc1ccc(Oc2nccc(-c3c(-c4ccc(F)cc4)ncn3C3CCNCC3)n2)cc1 [SB-242719] | 93%
9 | Nc1ncnc2occ(-c3ccc(NC(=O)Nc4cc(C(F)(F)F)ccc4F)cc3)c12 [GW770249X] | 27%
10 | CN1CCN(C(=O)c2ccc(NC(=O)Nc3ccc(N(C)c4ccnc(Nc5ccc(CS(C)(=O)=O)cc5)n4)cc3)cc2)CC1.Cl [GW830263A] | 6.8%
11 | COc1cc2ncn(-c3cc(O[C@H](C)c4ccccc4Cl)c(C(N)=O)s3)c2cc1OC [GSK237701A] | 21%
12 | COc1ccc(COc2ccc(Cc3cnc(N)nc3N)cc2OC)cc1 [GW632580X] | 99%
13 | CCn1c(-c2nonc2N)nc2c(C#CC(C)(C)O)nc(OCCNC)cc21.Cl [GSK949675] | 22%
14 | COc1cc(/C=N/Nc2ncnc3[nH]ncc23)ccc1O [GW578748X] | 11%
15 | COc1cc(N2CCN(C(C)C)CC2)ccc1Nc1nc(Nc2ccc(F)cc2C(=O)NC[C@@H](O)CO)c2cc[nH]c2n1 [GSK1392956A] | 40%
16 | Cl.c1ccc(Cc2nc3ccc(Nc4ncnc5ccccc45)cc3[nH]2)cc1 [GR269666A] | 100%
17 | C[C@@H](Oc1cc(-n2cnc3ccc(OC4CCN(C)CC4)cc32)sc1C(N)=O)c1ccccc1Cl [GSK579289A] | 8.2%

Row | SMILES | Percent Control
18 | CC1=C(C(=O)Nc2ccc3[nH]ncc3c2)C(c2ccc(Cl)c(Cl)c2)CC(=O)N1 (stereo not drawn) [GSK299115A] | 94%
19 | COc1cccc(-n2ncc3c(N/N=C/c4ccncc4)ncnc32)c1 [GW784752X] | 55%
20 | COc1cc2ncnc(Nc3ccc4c(cnn4Cc4ccccc4)c3)c2cc1OC.Cl [GW282449A] | 100%
21 | Cl.O=C(Nc1ccc(Oc2ccc3[nH]c(NC(=O)c4ccco4)nc3c2)cc1)Nc1cc(C(F)(F)F)ccc1F [GW683134A] | 39%
22 | CC(C)COC(=O)c1ccc2c(c1)/C(=C/Nc1ccc(S(N)(=O)=O)cc1)C(=O)N2 [GW416981X] | 0%
23 | COc1ccc2[nH]c3c4[nH]c5ccc(OC)cc5c4c4c(c3c2c1)C(=O)NC4=O [GW296115X] | 3.6%
24 | COc1ccc2c(-c3ccnc(Nc4cccc(OC(F)(F)F)c4)n3)cnn2n1 [GW810372X] | 89%
25 | COc1ccc2cc(-c3c(-c4ccncc4)nc(-c4ccc(S(C)(=O)=O)cc4C)n3C)ccc2c1 [SB-633825] | 81%
26 | O=C1Nc2ccc(C(=O)c3ccco3)cc2C1=Cc1cc(Cl)c(O)c(Cl)c1 [GW406108X] | 29%
27 | CCS(=O)(=O)c1ccc(OC)c(Nc2ncc(-c3cccc(F)c3)o2)c1 [GW621970X] | 25%
28 | CC1=C(C(=O)Nc2ccc3[nH]ncc3c2)C(c2ccc3ccccc3c2)CC(=O)N1 (stereo not drawn) [GSK270822A] | 79%
29 | COc1cc(C=NNc2ncnc3c2cnn3-c2ccccc2)ccc1O [GW513184X] | 46%
30 | Cl.O=C(O[C@H]1CN[C@H](C#Cc2cc3ncnc(Nc4ccc5c(cnn5Cc5ccccc5)c4)c3s2)C1)N1CCOCC1 [GSK200398A] | 92%
31 | O=C(Nc1n[nH]c2nc(-c3ccc(O)cc3)c(Br)cc12)C1CC1 [SB-725317] | 37%
32 | Cl.O=C(Nc1ccc(Oc2ccc3[nH]c(NC(=O)c4ccccc4)nc3c2)cc1)Nc1cc(C(F)(F)F)ccc1F [GW709042A] | 56%
33 | CCS(=O)(=O)c1ccc(OC)c(Nc2ncc(-c3cccc(OC)c3)o2)c1 [GW580509X] | 30%
